Sampled rows, rich in hits. Any-hit rate of the full collection: about 7.5%.
HCMV inh: blocks human cytomegalovirus replication; HFF cells, HCMV-luciferase reporter, 72 h; hits give low values; activity change, negative = inhibition, % at 57.5 µM; 4.5% of 410,000 active; in the data active means activity change below about -60%; inconclusive means no clear call, values can overlap the other calls; inactive means above about -39%
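Luciferase read-out from HCMV-luciferase-infected HFFs (MOI 1 PFU/cell) 72 h post infection at 37C; compounds added after 16 h cell attachment; activity normalized between buffer-only basal and Salinomycin (10uM) inhibitor controls.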
Vaccinia Venus: vaccinia inhibition (Venus reporter); 0.46% of 330,000 active; Vaccinia virus Venus reporter expression, fluorescence; Potency, µM (titrated, usually from 36.5 µM), actives largely listed as inhibitors; calls by dose curve; tested in A549 cells; further: nearly all actives have a fitted effect of over 30% in size
VACV mCherry inh: inhibitors of vaccinia virus infection (mCherry reporter signal); 0.63% of 310,000 active; Potency, µM (highest dose often 36.5 µM), most hits filed as inhibitors; Vaccinia virus mCherry reporter infection, fluorescence; calls by dose curve; tested in A549 cells; further: nearly all actives have a fitted effect of over 35% in size
FMDV inh: blocks foot and mouth disease virus | 1.2% of 410,000 active | FMDV antiviral cell-based qHTS | AID 1159524 | Potency, µM (titrated, usually from 57.9 µM), actives largely listed as inhibitors; calls by dose curve; tested in HEK293T cells; further: read-out not given here; nearly all actives have a fitted effect of over 45% in size
FBPA Giardia inh: Giardia lamblia aldolase inhibition; purified Giardia FBPA; Potency, µM (series often up to 59.6 µM), most hits filed as inhibitors; A8B2U2; AID 2451; 0.71% of 290,000 active; further: nearly all actives have a fitted effect of over 55% in size
Target sequence (A8B2U2 whole entry, looked up): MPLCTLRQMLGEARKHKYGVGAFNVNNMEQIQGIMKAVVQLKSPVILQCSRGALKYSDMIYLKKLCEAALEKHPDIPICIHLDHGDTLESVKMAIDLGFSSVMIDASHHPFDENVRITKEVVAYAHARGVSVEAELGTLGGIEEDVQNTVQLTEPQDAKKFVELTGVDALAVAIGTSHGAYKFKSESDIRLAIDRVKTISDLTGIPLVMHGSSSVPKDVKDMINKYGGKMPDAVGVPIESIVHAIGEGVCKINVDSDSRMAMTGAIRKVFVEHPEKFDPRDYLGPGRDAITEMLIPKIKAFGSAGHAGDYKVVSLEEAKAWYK
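40 nM FBPA preincubated 10 min at RT with compound (up to 57.5 uM final), then substrate plus GAPDH/TPI/NAD/arsenate coupling and diaphorase/resazurin added. Fluorescence read after 20 min at RT, 525/598 nm.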
HCV inhibitor: blocks hepatitis C virus. Huh7.5.1 HCVcc-Cre infection, luciferase reporter, 44 h. Potency, µM (titrated, usually from 41.8 µM), usual class: inhibitors. 3.4% of 340,000 active
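After 44 h co-culture of compound, cells and HCVcc-Cre (~0.5 moi), substrate is added for 15 min at room temperature and luciferase measured over 15 sec. Cells were seeded at 1,000/well and pre-cultured 4 h.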
Hits are given with their value; i = inactive; ? = inconclusive; nt = no result given; [ ] = remark or other dose. Unless noted, the call rests on the fitted dose curve; in most records, active means well fitted curve in the direction sought with a large enough effect; inconclusive means small, poorly fitted or top-dose-only effect, or another doubt; inactive means no such curve, though single readings can be large; an effect the other way counts as inactive or inconclusive.

SMILES | HCMV inh | Vaccinia Venus | VACV mCherry inh | FMDV inh | FBPA Giardia inh | HCV inhibitor
CC[C@]12c3[nH]c4ccccc4c3CCN1C(=O)C(CC(=O)NCC13CC4CC(CC(C4)C1)C3)C[C@@H]2C(=O)N1CCN(C(=O)C2CC2)CC1 (stereo not given in full) | i | i | i | ? | nt | 22µM
O=C(Nc1ccc(Br)cc1)c1ccc(Cl)c(S(=O)(=O)N2CCCCCC2)c1 | i | i | ? | 28.2µM | nt | nt
CC1(C)S[C@H]2C(NC(=O)[C@@H](N)c3ccc(O)cc3)C(=O)N2[C@@H]1C(=O)O (stereo not given in full) | nt | nt | nt | nt | i | nt
CC(=O)ON(C(C)=O)c1ccc(/C=C2/C=Cc3ccccc32)cc1 | nt | i | i | nt | nt | nt
CC(C)(C)OC(=O)N1CCC[C@H]1c1nnc(SCc2ccc(Cl)cc2Cl)o1 | i | i | nt | 40µM | i | ?
CCCn1nnnc1NCc1ccc(SC)cc1 | i | nt | nt | i | i | i
Cc1cccc(-c2nn(-c3ccccc3)cc2C(=O)N2CCN(C3CCS(=O)(=O)C3)CC2)c1 (stereo not given) | i | i | i | i | nt | i
O=C(NC12CC3CC(CC(C3)C1)C2)N1CCN(c2ccccc2)CC1 | i | i | ? | i | i | i
CC(=O)N1CCN(c2nc(-c3cccs3)nc3ccccc23)CC1 | i | i | i | i | i | 11µM
COc1ccc(NS(=O)(=O)c2ccc3c(c2)CCN3C(=O)C2CC2)cc1OC | i | i[7.34 µM] | i[7.34 µM] | i | nt | nt
CN(C(=O)c1cccc(NC(=O)Cc2cccc(NC(=O)C3CCCN(C(=O)c4ccccc4)C3)c2)c1)C1CC1 (stereo not given) | i | i | i | i | nt | i[8.37 µM]
Cc1cccc(NC(=O)c2ccc(C3SCC(=O)N3CCc3ccccc3)cc2)c1C (stereo not given) | -72.1 | nt | nt | ? | i | ?
COc1cccc(CNc2nc3ccccc3c3nc(-c4cccc(C)c4)nn23)c1 | i | i | i | i | nt | nt
O=C(CN1CCN(CC(=O)Nc2ccccc2Cl)CC1)NCC1(N2CCOCC2)CCCCC1 | i | i | i | i | nt | ?
CCCNC(=O)N1C[C@H](O)COC[C@@H]2O[C@@H](CC(=O)NCCCN3CCOCC3)CC[C@H]21 | i | i | i | i | nt | nt
C=CCC[C@H](Cc1ccc(F)cc1)C(=O)OC[C@H](Cc1c[nH]c2ccccc12)NC(=O)[C@@H](CC=C)CC(=O)N[C@@H](CO)Cc1ccccc1 | -86.4 | 10µM | i | i | nt | ?
COc1ccccc1-c1coc2c(CN3CCCC(C)C3)c(O)ccc2c1=O (stereo not given) | i | nt | nt | i | i | i
Cn1cnc(S(=O)(=O)N2CCN(C(c3ccc(F)cc3)c3ccc(F)cc3)CC2)c1 | ? | i | i | i | i | i
CN1CC[C@@]2(CCCN(S(=O)(=O)c3ccccc3)C2)C1 | nt | nt | nt | i | i | nt
Cc1nc([N+](=O)[O-])c(Br)n1CC(=O)c1ccc(Br)cc1 | i | nt | nt | 12.6µM | i | ?
N#Cc1cc2c(nc1SCC(=O)Nc1cc(Cl)ccc1Cl)C1CCN2CC1 | -87.7 | nt | nt | ? | i | ?
O=C(C[n+]1cccc2ccccc21)c1ccc(NC(=O)c2ccccc2)cc1 | -83.3 | nt | nt | i | i | i
CC(Sc1nnc2c(n1)[nH]c1ccccc12)C(=O)N(C)C1CCCCC1 (stereo not given) | -85 | i | i | ? | i | 6.3µM
COc1ccc(CC(=O)Nc2cccc3ccccc23)cc1OC | -85 | i | i | ? | i | ?
Cc1ccc(NC(=O)COc2ccc(CCO)cc2-n2nc3ccccc3n2)cc1C | ? | ? | i | i | i | 13µM
SMILES | HCMV inh | Vaccinia Venus | VACV mCherry inh | FMDV inh | FBPA Giardia inh | HCV inhibitor
O=C(NCc1ccco1)c1ccc2c(c1)N(Cc1ccc(Cl)cc1)CCS2 | ? | i | i | i | i | 10µM
Cc1ccc(S(=O)(=O)N(CC(O)Cn2c3ccccc3c3ccccc32)c2cccc(C(N)=O)c2)cc1 (stereo not given) | -80 | i | i | ? | nt | nt
C=C1[C@@H](O)[C@H](CC(C)C)N(Cc2ccccc2Br)S1(=O)=O | i | 10µM | ? | ? | nt | i
O=C(C[C@@H]1C/C=C\C[C@H](Cc2ccc(F)cc2)C(=O)OC[C@H]2CCCN2C1=O)NCCO | i | i | i | i | nt | i
N#Cc1ccc(-c2cccs2)nc1SCC(=O)Nc1cccc(C(F)(F)F)c1 | i | i | i | i | nt | nt
CCN(C(=O)COC(=O)/C(=C/c1ccccc1)n1nnnc1C)C1CCCCC1 | ? | i | ? | 22µM | nt | ?
COCc1c(C(=O)NC2CCCCCC2)cnn1-c1nccc(-c2cc(C)sc2C)n1 | nt | i | i | i | nt | nt
Cc1nc([N+](=O)[O-])c(Br)n1CC(=O)c1ccccc1 | i | 2.24µM | nt | ? | i | ?
CCCN(C(=O)COc1cc(=O)n(CC)c2ccccc12)c1ccc(C(C)C)cc1 | -102 | i | i | ? | nt | nt
COc1ccc(-c2nnc(Sc3nc4ccccc4o3)c3ccccc23)cc1 | ? | 11µM | 8.9µM | nt | i | i
CCN(CC(O)Cn1c2ccccc2c2ccccc21)S(=O)(=O)c1ccc(F)cc1 (stereo not given) | i | nt | nt | 28µM | i | ?
CCn1c(SCc2ccc(C#N)cc2)nnc1-c1ccc(S(=O)(=O)N2CCCCC2)cc1 | -69.9 | nt | nt | ? | i | 7.94µM
Cc1ccc(S(=O)(=O)CC(CN2CCCCC2)N2CCCCC2)cc1 (stereo not given) | -99 | ? | ? | 28µM | i | 16µM
CCOC(=O)[C@]12CCC=C1N(Cc1cccc3ccccc13)C(=O)[C@H](CC(=O)NCCCCc1ccccc1)C2 | i | i | i | i | nt | nt
COCCCNC(=S)N1CCN(Cc2ccc3c(c2)OCO3)CC1 | -102.7 | nt | nt | i | ? | i
O=C(c1cccc(F)c1)N1CCN(c2cc(N3CCCCC3)c(F)cc2[N+](=O)[O-])CC1 | -74 | nt | nt | i | i | i
O=C(c1ccccc1)N1CCCC(c2ccc(Cl)cc2)=N1 | i | i | i | nt | i | ?
CC(C)Cn1c(=O)c2ccccc2n2c(CCC(=O)O)nnc12 | i | nt | nt | i | i | i
CCOC(=O)c1c(N)sc(C(=O)Nc2ccccc2F)c1C | i | i | i | i | i | i
Cc1ccc(SCCNC(=O)CN(c2cccc(C)c2C)S(C)(=O)=O)cc1 | i | i | i | ? | nt | nt
Cc1cccc(NC(=O)c2ccc(N(C)C3CCCCC3)c([N+](=O)[O-])c2)n1 | ? | i | i | ? | i | 14µM
O=C(Cn1nnc(-c2cccs2)n1)N1c2ccccc2Sc2ccc(C(F)(F)F)cc21 | i | i | i | i | nt | i
O=c1c2ccccc2nc2n1CCS2(=O)=O | i | i | i | 31.6µM | i | i
O=C(O)c1ccccc1C(=O)c1ccc(-c2ccccc2)cc1 | i | nt | nt | i | i | i
CC(C)C(OC(=O)Cn1nnc2ccccc21)C(=O)NC1CCCC1 (stereo not given) | i | i | i | i | i | i
c1ccc(-c2ccccc2OCCOCCN2CCOCC2)cc1 | i | nt | nt | i | 14µM | i
O=C(Nc1ccc(N2CCOCC2)nc1)c1ccc(C(F)(F)F)cc1 | -68.2 | i | i | 8.91µM | i | 7.08µM
CCOc1c(Cl)cc(C(=O)NCCN2CCCCC2)cc1Cl | i | nt | nt | i | i | 10µM
CCc1cccc(N=c2c([N+](=O)[O-])nn(-c3ccc(Cl)cc3)n2O)c1 | i | i | i | i | i | ?
COc1ccc2nc(NC(=O)c3ccc(F)cc3)sc2c1 | i | i | i | i | i | i

Bioassay records: PubChem BioAssay, National Center for Advancing Translational Sciences (NCATS)
